Reference: the supplement of paper PMC10849652
The full data set covers some 7,900 targets. This sample favours those with a hit. About 0.6% of all pairs of compound and target were hits.

Legend:
Test in all cases: log2 fold change, soluble protein after heating vs DMSO (PISA); higher = thermal stabilisation; K562 cells, 10 uM, 30 min; active = over 0.2 and 3.5 SD of the protein, either way, in both replicates (recomputed)
bafetinib = compound: Cc1ccc(NC(=O)c2ccc(CN3CC[C@H](N(C)C)C3)c(C(F)(F)F)c2)cc1Nc1nccc(-c2cncnc2)n1 [bafetinib]
How it was run: (§1)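 Soluble protein was quantified by TMTpro 16plex LC-MS/MS after channel sums were equalised. It was obtained as the supernatant after 21,000xg for 90 min from pooled aliquots of K562 cells (2×10^6 cells/mL, 10 μM compound, 30 min) heated for 3 min across 48°C-58°C and extracted in PBS with 0.5% NP-40 at 4°C. Thermal stability values are relative to control samples and come from duplicates. They are given as log2 fold changes.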

[1] = compound: Cc1cccc(CC(=O)N2CCc3c2ccc(-c2cn(C)c4ncnc(N)c24)c3F)n1
How it was run: as §1

nilotinib = compound: Cc1cn(-c2cc(NC(=O)c3ccc(C)c(Nc4nccc(-c5cccnc5)n4)c3)cc(C(F)(F)F)c2)cn1 [nilotinib]
How it was run: as §1

[2] = compound: Cc1nc(Nc2n[nH]c3c2CN(C(=O)N[C@H](CN(C)C)c2ccccc2)C3(C)C)c2sccc2n1
How it was run: as §1

dasatinib = compound: Cc1nc(Nc2ncc(C(=O)Nc3c(C)cccc3Cl)s2)cc(N2CCN(CCO)CC2)n1 [dasatinib]
How it was run: as §1

[3] = compound: Cc1ncc(-c2ccnc(Nc3ccc(S(C)(=O)=O)cc3)n2)n1C(C)C
How it was run: as §1

[4] = compound: Cn1cc(-c2ccc3c(c2)CCN3C(=O)Cc2cccc(C(F)(F)F)c2)c2c(N)ncnc21
How it was run: as §1

[5] = compound: Cn1cc(-c2ccc3nnc(C(F)(F)c4ccc5ncccc5c4)n3n2)cn1
How it was run: as §1

tipifarnib = compound: Cn1cncc1[C@@](N)(c1ccc(Cl)cc1)c1ccc2c(c1)c(-c1cccc(Cl)c1)cc(=O)n2C [tipifarnib]
How it was run: as §1

mubritinib = compound: FC(F)(F)c1ccc(/C=C/c2nc(COc3ccc(CCCCn4ccnn4)cc3)co2)cc1 [mubritinib]
How it was run: as §1

[6] = compound: NC(=O)Nc1cc(-c2cccc(F)c2)sc1C(=O)N[C@H]1CCCNC1
How it was run: as §1

[7] = compound: NC(=O)c1cnc(N[C@@H]2CCCC[C@@H]2N)nc1Nc1cccc(-n2nccn2)c1
How it was run: as §1

[8] = compound: NC1(c2ccc(-c3nc4ccn5c(=O)[nH]nc5c4cc3-c3ccccc3)cc2)CCC1
How it was run: as §1

[9] = compound: NCC(=O)Nc1ccc(-n2nc(C(F)(F)F)cc2-c2ccc3c(ccc4ccccc43)c2)cc1
How it was run: as §1

entinostat = compound: Nc1ccccc1NC(=O)c1ccc(CNC(=O)OCc2cccnc2)cc1 [entinostat]
How it was run: as §1

vorinostat = compound: O=C(CCCCCCC(=O)Nc1ccccc1)NO [vorinostat]
How it was run: as §1

citarinostat = compound: O=C(CCCCCCNC(=O)c1cnc(N(c2ccccc2)c2ccccc2Cl)nc1)NO [citarinostat]
How it was run: as §1

silmitasertib = compound: O=C(O)c1ccc2c(c1)nc(Nc1cccc(Cl)c1)c1ccncc12 [silmitasertib]
How it was run: as §1

[10] = compound: O=C1NC(=O)C(c2cnc3ccccn23)=C1c1cn2c3c(cc(F)cc13)CN(C(=O)N1CCCCC1)CC2
How it was run: as §1

[11] = compound: c1cc(OCCN2CCCCC2)cc(-c2n[nH]c3ccc(-c4nnc[nH]4)cc23)c1
How it was run: as §1

Measured: log2 fold change

GDPD1 (UniProt Q8N9F7)
UniProt Q8N9F7, sequence (Q8N9F7 whole entry, looked up): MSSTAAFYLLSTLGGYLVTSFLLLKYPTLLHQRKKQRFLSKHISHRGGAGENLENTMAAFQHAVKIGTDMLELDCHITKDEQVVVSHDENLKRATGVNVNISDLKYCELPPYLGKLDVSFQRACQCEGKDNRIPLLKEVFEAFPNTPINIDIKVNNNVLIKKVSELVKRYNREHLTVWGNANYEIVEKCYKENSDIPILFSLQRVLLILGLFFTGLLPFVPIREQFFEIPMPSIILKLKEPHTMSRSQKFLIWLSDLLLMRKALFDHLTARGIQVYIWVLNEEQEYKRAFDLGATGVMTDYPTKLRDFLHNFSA
inactive: bafetinib 0.088 | [1] -0.141 | nilotinib 0.1 | [2] 0.104 | dasatinib 0.023 | [3] -0.045 | [4] 0.046 | [5] -0.031 | tipifarnib 0.106 | mubritinib 0.096 | [6] -0.024 | [7] 0.144 | [8] 0.067 | [9] 0.003 | entinostat -0.011 | vorinostat -0.141 | citarinostat 0.051 | silmitasertib -0.039 | [10] 0.096 | [11] -0.038

GTF3C5 isoform 3 (UniProt Q9Y5Q8)
inactive: bafetinib 0.028 | [1] -0.013 | nilotinib -0.04 | [2] -0.167 | dasatinib -0.269 | [3] -0.137 | [4] 0.027 | [5] -0.063 | tipifarnib 0.01 | mubritinib 0.065 | [6] -0.028 | [7] 0.211 | [8] -0.054 | [9] -0.051 | entinostat 0.046 | vorinostat 0.072 | citarinostat -0.074 | silmitasertib -0.034 | [10] 0.042 | [11] 0.013

GCDH (UniProt Q92947)
UniProt Q92947, sequence (Q92947 whole entry, looked up): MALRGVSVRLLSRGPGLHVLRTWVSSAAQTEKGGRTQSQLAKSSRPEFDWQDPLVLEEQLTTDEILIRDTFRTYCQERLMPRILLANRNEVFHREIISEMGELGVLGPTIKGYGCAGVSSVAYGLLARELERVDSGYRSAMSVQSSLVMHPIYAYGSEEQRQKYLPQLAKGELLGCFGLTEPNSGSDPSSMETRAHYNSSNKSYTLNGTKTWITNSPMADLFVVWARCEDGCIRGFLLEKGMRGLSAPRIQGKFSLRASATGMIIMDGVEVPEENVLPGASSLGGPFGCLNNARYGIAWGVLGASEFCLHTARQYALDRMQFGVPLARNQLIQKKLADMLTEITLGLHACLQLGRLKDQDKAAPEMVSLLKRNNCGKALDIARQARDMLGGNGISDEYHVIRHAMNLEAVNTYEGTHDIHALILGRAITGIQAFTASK
inactive: bafetinib -0.047 | [1] 0.007 | nilotinib 0.002 | [2] 0.017 | dasatinib -0.059 | [3] -0.001 | [4] 0.08 | [5] -0.129 | tipifarnib -0.007 | mubritinib -0.028 | [6] 0.015 | [7] 0.031 | [8] 0.052 | [9] 0.006 | entinostat -0.002 | vorinostat 0.103 | citarinostat 0.025 | silmitasertib -0.05 | [10] -0.019 | [11] 0.009

FCHO1 (UniProt O14526)
UniProt O14526, sequence (O14526 whole entry, looked up): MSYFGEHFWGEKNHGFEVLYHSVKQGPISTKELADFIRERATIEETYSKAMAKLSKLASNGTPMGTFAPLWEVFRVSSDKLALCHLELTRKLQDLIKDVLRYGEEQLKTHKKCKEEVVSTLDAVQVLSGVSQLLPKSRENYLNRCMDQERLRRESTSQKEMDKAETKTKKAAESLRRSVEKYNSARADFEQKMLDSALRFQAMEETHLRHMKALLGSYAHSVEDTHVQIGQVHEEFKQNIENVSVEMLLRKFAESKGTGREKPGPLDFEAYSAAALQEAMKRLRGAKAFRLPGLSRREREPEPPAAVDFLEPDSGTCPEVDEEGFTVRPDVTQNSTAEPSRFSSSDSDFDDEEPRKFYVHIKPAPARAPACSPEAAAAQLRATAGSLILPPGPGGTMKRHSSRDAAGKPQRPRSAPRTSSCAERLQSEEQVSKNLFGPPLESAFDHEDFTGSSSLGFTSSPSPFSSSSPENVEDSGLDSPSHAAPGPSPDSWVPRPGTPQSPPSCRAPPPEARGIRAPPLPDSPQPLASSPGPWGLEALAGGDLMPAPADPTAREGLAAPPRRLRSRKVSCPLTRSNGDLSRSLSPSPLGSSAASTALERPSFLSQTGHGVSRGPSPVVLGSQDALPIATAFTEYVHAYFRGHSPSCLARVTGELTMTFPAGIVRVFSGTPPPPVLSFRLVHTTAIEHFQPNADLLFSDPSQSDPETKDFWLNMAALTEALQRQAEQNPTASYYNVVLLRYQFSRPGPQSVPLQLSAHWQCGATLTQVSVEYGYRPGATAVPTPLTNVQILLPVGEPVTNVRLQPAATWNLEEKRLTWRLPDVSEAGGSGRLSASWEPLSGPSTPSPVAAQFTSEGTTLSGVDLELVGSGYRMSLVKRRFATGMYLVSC
inactive: nilotinib -0.118 | [2] -0.067 | dasatinib -0.275 | [3] -0.127 | [4] 0.079 | [5] 0.033 | tipifarnib -0.119 | mubritinib -0.003 | [6] -0.001 | [7] -0.21 | [8] -0.119 | [9] 0.054 | entinostat -0.032 | citarinostat -0.086 | silmitasertib -0.24 | [10] -0.102 | [11] 0.302

FIBP (UniProt O43427)
UniProt O43427, sequence (O43427 whole entry, looked up): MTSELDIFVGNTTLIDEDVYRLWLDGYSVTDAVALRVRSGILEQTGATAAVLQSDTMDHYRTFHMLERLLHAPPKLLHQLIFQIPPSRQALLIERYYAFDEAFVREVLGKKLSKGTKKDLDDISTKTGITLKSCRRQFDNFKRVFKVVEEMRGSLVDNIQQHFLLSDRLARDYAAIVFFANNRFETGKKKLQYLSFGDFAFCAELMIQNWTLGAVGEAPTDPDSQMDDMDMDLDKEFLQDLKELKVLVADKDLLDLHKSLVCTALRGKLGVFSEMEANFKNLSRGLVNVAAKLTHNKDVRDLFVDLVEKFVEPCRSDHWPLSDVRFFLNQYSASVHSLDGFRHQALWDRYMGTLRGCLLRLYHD
inactive: bafetinib -0.096 | [1] -0.093 | dasatinib -0.201 | [4] 0.118 | [5] -0.06 | tipifarnib -0.029 | mubritinib 0.134 | [6] -0.018 | [7] 0.023 | [8] 0.011 | [9] -0.117 | entinostat -0.005 | vorinostat -0.067 | citarinostat 0.297 | silmitasertib -0.05 | [10] -0.031 | [11] -0.106

FOXO3 (UniProt O43524)
UniProt O43524, sequence (O43524 whole entry, looked up): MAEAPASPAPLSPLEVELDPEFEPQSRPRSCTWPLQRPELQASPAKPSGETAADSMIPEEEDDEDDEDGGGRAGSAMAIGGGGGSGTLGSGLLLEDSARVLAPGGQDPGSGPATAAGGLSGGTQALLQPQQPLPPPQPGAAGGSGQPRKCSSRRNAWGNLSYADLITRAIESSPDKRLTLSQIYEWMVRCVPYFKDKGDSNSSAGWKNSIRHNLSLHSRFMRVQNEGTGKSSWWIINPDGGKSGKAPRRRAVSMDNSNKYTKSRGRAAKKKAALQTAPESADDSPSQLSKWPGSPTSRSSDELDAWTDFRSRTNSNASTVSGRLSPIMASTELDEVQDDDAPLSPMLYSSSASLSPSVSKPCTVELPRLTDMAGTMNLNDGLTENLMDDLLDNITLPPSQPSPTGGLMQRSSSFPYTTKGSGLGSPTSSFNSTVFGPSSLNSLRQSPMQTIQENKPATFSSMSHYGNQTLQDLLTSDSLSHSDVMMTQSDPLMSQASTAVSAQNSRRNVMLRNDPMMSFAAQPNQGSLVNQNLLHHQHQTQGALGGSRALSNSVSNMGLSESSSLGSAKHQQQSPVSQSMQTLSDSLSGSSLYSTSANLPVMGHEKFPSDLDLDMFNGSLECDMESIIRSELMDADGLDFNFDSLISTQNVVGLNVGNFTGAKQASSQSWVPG
inactive: [1] 0.002 | dasatinib -0.14 | [4] 0 | [5] -0.013 | tipifarnib -0.139 | mubritinib -0.057 | [6] -0.395 | [7] -0.089 | [8] -0.025 | [9] -0.072 | entinostat -0.063 | vorinostat 0.222 | citarinostat 0.002 | silmitasertib -0.136 | [10] -0.046 | [11] 0.035

IGF2 isoform 3 (UniProt P01344)
UniProt P01344, sequence (P01344 whole entry, looked up): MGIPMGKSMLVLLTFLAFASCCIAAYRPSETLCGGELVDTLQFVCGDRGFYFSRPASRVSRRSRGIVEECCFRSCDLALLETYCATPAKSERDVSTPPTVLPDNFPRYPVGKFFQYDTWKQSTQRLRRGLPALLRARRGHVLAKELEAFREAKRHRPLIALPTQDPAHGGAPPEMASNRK
inactive: dasatinib 0.019 | [9] -0.004

HS1BP3 (UniProt Q53T59)
UniProt Q53T59, sequence (Q53T59 whole entry, looked up): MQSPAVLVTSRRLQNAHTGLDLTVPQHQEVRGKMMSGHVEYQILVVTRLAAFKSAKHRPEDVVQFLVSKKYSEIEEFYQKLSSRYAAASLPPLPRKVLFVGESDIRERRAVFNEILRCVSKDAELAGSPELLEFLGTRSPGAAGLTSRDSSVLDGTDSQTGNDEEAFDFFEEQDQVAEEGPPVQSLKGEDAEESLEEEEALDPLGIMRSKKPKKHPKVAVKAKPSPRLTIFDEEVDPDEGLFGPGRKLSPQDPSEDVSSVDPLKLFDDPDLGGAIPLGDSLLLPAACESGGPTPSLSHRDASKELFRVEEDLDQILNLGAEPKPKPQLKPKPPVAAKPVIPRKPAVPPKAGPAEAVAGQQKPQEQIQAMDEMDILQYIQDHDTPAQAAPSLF
inactive: bafetinib -0.022 | nilotinib -0.023 | [2] -0.104 | dasatinib -0.047 | [3] -0.029 | [4] 0.062 | [5] -0.067 | tipifarnib -0.038 | [6] -0.059 | [7] -0.075 | [9] 0.027 | entinostat -0.05 | citarinostat 0.115 | [10] -0.016 | [11] 0.108

FEN1 (UniProt P39748)
inactive: bafetinib 0.02 | [1] 0.23 | nilotinib -0.149 | [2] 0.053 | [3] -0.05 | [4] 0.16 | [5] 0.164 | tipifarnib -0.274 | mubritinib 0.314 | [6] -0.022 | [7] -0.154 | [8] -0.28 | [9] -0.157 | entinostat 0.034 | vorinostat 0.246 | citarinostat 0.111 | silmitasertib -0.1 | [10] -0.129 | [11] 0.035

FMR1 (UniProt Q06787)
active: [8] 0.836
inactive: [1] -0.146 | [4] -0.224 | [5] -0.028 | tipifarnib -0.129 | mubritinib -0.175 | [6] 0.086 | entinostat -0.106 | vorinostat -0.137 | citarinostat 0.101 | silmitasertib 0.058 | [11] -0.146

IDH3A isoform 2 (UniProt P50213)
inactive: bafetinib 0.004 | nilotinib 0 | [2] 0.001 | [3] -0.057 | [4] 0.128 | [7] -0.06

FIZ1 (UniProt Q96SL8)
inactive: [1] -0.092 | nilotinib -0.09 | [2] 0.065 | dasatinib -0.026 | [3] -0.213 | [4] -0.137 | mubritinib -0.191 | [6] 0.026 | [8] 0.097 | [9] 0.061 | entinostat -0.257 | vorinostat 0.044 | citarinostat -0.12 | silmitasertib -0.103 | [10] 0.06 | [11] 0.041

GLIPR2 (UniProt Q9H4G4)
UniProt Q9H4G4, sequence (Q9H4G4 whole entry, looked up): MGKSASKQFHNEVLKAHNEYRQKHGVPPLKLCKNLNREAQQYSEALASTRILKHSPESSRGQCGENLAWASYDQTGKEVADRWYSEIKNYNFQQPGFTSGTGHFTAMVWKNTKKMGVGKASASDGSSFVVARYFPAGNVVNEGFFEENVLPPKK
inactive: bafetinib -0.101 | [1] -0.024 | dasatinib -0.059 | [4] 0.031 | [5] 0.087 | tipifarnib 0.019 | mubritinib 0.054 | [6] -0.038 | [7] -0.058 | [8] -0.101 | [9] -0.071 | entinostat 0.058 | vorinostat 0.032 | citarinostat -0.029 | silmitasertib 0.112 | [10] -0.017 | [11] -0.037

GGA2 (UniProt Q9UJY4)
UniProt Q9UJY4, sequence (Q9UJY4 whole entry, looked up): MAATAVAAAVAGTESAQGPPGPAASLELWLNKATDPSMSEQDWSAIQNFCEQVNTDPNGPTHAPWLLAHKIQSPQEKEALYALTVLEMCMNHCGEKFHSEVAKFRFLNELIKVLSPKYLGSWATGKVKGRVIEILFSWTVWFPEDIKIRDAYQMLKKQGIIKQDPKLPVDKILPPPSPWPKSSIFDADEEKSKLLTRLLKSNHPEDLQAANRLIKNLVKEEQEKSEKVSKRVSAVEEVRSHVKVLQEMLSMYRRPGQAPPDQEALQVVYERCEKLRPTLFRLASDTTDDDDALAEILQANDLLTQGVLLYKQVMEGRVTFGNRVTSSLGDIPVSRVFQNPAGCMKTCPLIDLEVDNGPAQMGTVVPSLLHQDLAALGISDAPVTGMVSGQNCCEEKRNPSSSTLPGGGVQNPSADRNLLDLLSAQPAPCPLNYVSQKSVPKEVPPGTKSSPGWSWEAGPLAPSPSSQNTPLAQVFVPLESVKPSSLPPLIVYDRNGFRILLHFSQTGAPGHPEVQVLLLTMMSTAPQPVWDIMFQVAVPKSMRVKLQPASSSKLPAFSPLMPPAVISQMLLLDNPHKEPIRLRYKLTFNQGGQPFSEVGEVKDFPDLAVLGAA
inactive: bafetinib 0.024 | nilotinib -0.031 | [2] 0.065 | dasatinib 0.075 | [3] -0.013 | [4] 0.024 | [5] 0.034 | tipifarnib -0.003 | mubritinib 0.014 | [6] 0.02 | [7] -0.02 | [8] -0.208 | [9] 0.01 | entinostat 0.032 | citarinostat 0.042 | silmitasertib 0.033 | [10] 0.152 | [11] -0.034

GPNMB (UniProt Q14956)
inactive: citarinostat -0.125 | [10] -0.015 | [11] 0.727

HNRNPK isoform 3 (UniProt P61978)
inactive: bafetinib 0.003 | [1] -0.18 | nilotinib -0.115 | [2] -0.022 | dasatinib 0.021 | [3] 0.143 | [5] -0.002 | mubritinib -0.101 | [6] -0.06 | [8] 0.052 | [9] -0.182 | entinostat 0.023 | vorinostat 0.035 | citarinostat -0.009 | silmitasertib 0.028 | [10] 0.159 | [11] -0.102

HSPA8 (UniProt E9PN89)
inactive: bafetinib -0.04 | [1] -0.338 | nilotinib -0.12 | [2] 0.041 | [3] -0.123 | [4] -0.063 | tipifarnib 0.122 | mubritinib 0.004 | [6] -0.317 | [7] -0.283 | [8] -0.172 | [9] -0.372 | entinostat -0.135 | vorinostat -0.057 | citarinostat -0.304 | silmitasertib 0.365 | [10] -0.102 | [11] -0.394

FAT2 (UniProt Q9NYQ8)
inactive: bafetinib 0.076 | [1] -0.005 | dasatinib 0.006 | [4] 0.167 | [5] 0.002 | tipifarnib 0.008 | mubritinib 0.354 | [8] -0.334 | [9] -0.134 | vorinostat 0.068 | citarinostat -0.045 | silmitasertib -0.063 | [10] -0.06 | [11] -0.06

FUNDC1 (UniProt Q8IVP5)
UniProt Q8IVP5, sequence (Q8IVP5 whole entry, looked up): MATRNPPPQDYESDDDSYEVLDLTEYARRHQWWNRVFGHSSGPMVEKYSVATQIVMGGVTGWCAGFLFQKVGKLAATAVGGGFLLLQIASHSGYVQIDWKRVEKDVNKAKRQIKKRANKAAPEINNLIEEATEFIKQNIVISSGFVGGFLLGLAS
inactive: bafetinib -0.169 | tipifarnib 0 | mubritinib 0.066 | [6] -0.058 | [8] -0.104 | entinostat 0.01 | silmitasertib 0.055

HSPA2 (UniProt P54652)
UniProt P54652, sequence (P54652 whole entry, looked up): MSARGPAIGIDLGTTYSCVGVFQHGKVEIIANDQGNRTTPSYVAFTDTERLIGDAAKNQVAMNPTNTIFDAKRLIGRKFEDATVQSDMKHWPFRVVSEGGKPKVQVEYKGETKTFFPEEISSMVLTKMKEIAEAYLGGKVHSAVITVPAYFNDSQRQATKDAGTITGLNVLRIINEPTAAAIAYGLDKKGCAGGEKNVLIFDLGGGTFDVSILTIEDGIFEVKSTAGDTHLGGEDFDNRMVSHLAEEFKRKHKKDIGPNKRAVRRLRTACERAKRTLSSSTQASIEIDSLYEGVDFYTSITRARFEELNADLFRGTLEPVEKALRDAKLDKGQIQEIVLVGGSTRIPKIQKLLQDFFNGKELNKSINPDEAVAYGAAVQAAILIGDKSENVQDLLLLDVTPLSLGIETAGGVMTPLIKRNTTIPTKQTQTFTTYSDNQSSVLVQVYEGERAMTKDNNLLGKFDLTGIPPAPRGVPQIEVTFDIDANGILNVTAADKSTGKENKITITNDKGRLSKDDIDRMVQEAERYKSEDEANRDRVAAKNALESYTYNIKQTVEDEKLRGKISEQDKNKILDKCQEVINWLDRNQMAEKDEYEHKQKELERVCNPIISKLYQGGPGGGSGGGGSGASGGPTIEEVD
inactive: bafetinib -0.08 | nilotinib 0.024 | [2] 0.031 | [3] -0.013 | [5] 0.003 | mubritinib -0.067 | [6] -0.015 | [7] 0.076 | [8] -0.071 | entinostat -0.039 | silmitasertib 0.006

FYB1 isoform 3 (UniProt O15117)
inactive: bafetinib -0.019 | [1] -0.071 | nilotinib -0.036 | [2] -0.026 | dasatinib -0.021 | [3] -0.077 | [5] -0.156 | tipifarnib -0.025 | mubritinib 0.085 | [6] -0.045 | [7] 0.007 | [8] 0.017 | [9] 0.02 | entinostat 0.025 | vorinostat -0.02 | citarinostat 0.093 | silmitasertib -0.097 | [10] -0.037 | [11] -0.002
